Assay outcomes: PubChem, National Center for Advancing Translational Sciences (NCATS)
HttQ103 aggreg: reduces HttQ103-GFP aggregates in PC12 cells; Potency, µM (highest dose often 46.1 µM), hits mostly inhibitors; PC12 HttQ103-GFP aggregates, Acumen cytometry, 40 h; 1.1% of 220,000 active; AID 1688; active = well fitted curve in the direction sought with a large enough effect; inconclusive = small, poorly fitted or top-dose-only effect, or another doubt; inactive = no such curve, though single readings can be large; an effect the other way counts as inactive or inconclusive; note: nearly all actives have a fitted effect of over 60% in size
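Steps: seed 1500 PC12 HTTQ103-GFP cells/well; add tebufenozide, 100 nM final; add compound titration; add ATPLite reagent; quantify GFP aggregates by laser scanning cytometry.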
KDM4E inh: blocks human JMJD2E demethylase activity; B2RXH2; JMJD2E catalytic domain, FDH-coupled NADH fluorescence (FDH is formaldehyde dehydrogenase); Potency, µM (top dose mostly 57.1 µM), usual class: inhibitors; 1.6% of 230,000 active; AID 2147; note: nearly all actives have a fitted effect of over 50% in size
HPGD inh: HPGD (human) dehydrogenase inhibition | P15428 | purified HPGD, NADH fluorescence kinetic, PGE2 substrate | Potency, µM, usual class: inhibitors | 4.3% of 150,000 active | AID 894
Target sequence (P15428 whole entry, looked up): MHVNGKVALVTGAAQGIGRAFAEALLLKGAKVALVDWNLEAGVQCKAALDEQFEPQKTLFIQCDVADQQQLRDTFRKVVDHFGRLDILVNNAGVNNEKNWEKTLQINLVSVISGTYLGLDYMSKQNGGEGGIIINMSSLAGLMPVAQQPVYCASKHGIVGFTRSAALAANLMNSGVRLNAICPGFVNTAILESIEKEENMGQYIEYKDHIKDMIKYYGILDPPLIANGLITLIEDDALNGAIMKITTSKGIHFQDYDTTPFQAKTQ
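20 nM HPGD preincubated 15 min at room temperature with compound in 50 mM Tris-HCl pH 8, 0.01% Tween 20. Started with 1 mM NAD+ and 30 uM prostaglandin E2; NADH fluorescence (360/450 nm) read 5 times over 30-s intervals, last minus first.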
HTT cytoprotect: Huntington cell model cytoprotection by ATP luminescence; AID 1471; Potency, µM (doses to about 56.4 µM), actives largely listed as activators; 0.14% of 230,000 active; PC12 HTT-Q103 induced, cytoprotection, ATP luminescence, 40 h; active = well fitted curve in the direction sought with a large enough effect; inconclusive = small, poorly fitted or top-dose-only effect, or another doubt; inactive = no such curve, though single readings can be large; an effect the other way counts as inactive or inconclusive; note: nearly all actives have a fitted effect of over 45% in size
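Quantitative HTS on tebufenozide-induced (100 nM) PC12 cells expressing HTTQ103 exon 1–GFP; compounds tested as a concentration series; survival measured via cellular ATP.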
CBFb RUNX1 block: CBF-beta/RUNX1 interaction disruption; AlphaScreen CBFb-His/RUNX1-biotin binding, biochemical; Potency, µM (series often up to 59.8 µM), hits mostly inhibitors; 230,000 tested, under 10 active; AID 1477; Q01196+Q13951; active = well fitted curve in the direction sought with a large enough effect; inconclusive = small, poorly fitted or top-dose-only effect, or another doubt; inactive = no such curve, though single readings can be large; an effect the other way counts as inactive or inconclusive
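Room-temperature protein-protein interaction test with 30 nM each of His-tagged CBF-beta and biotinylated RUNX1, 15 min with compound, then 90 min with nickel plus streptavidin beads. Signal read in AlphaScreen mode.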
ALDH1A1 block: inhibitors of human aldehyde dehydrogenase 1A1 | P00352 | Purified ALDH1A1, NADH fluorescence, propionaldehyde substrate | Potency, µM (highest dose often 75.3 µM), most hits filed as inhibitors | 7.3% of 220,000 active
A number is an active result; [ ] = remark or other dose. This is a sample that favours compounds with a hit; in the whole collection about 9.8% have one here. Unless noted, calls come from the whole dose curve; as a rule, active = well fitted inhibition curve with a large enough effect (not every such curve was filed as active); inconclusive = small, poorly fitted or top-dose-only effect, or another doubt; inactive = no such curve, though single readings can be large or run the other way.

For CCOC(=O)C(c1ccccc1)C(Nc1cc(C(F)(F)F)cc(C(F)(F)F)c1)c1ccccn1 (stereo not given) the results were HttQ103 aggreg inactive[9.22 µM], KDM4E inh inactive, HTT cytoprotect inactive[10 µM], CBFb RUNX1 block inactive and ALDH1A1 block inactive.
`Cc1cc(C)n2nc[n+](C)c2n1` gave HttQ103 aggreg inactive, KDM4E inh inactive, HPGD inh inactive, HTT cytoprotect inactive[10 µM], CBFb RUNX1 block inactive and ALDH1A1 block inactive.
`CN(Cc1ccccc1)C(=O)CCC(=O)N(C)Cc1ccccc1` gave HttQ103 aggreg inactive, KDM4E inh inactive, HPGD inh inactive, HTT cytoprotect inactive[10 µM], CBFb RUNX1 block inactive and ALDH1A1 block inactive.
CN(c1ccc(O)cc1)c1nc(-c2ccccc2)cs1 was read as HttQ103 aggreg inactive, KDM4E inh inactive, HPGD inh 16µM, HTT cytoprotect inactive[10 µM], CBFb RUNX1 block inconclusive and ALDH1A1 block inactive.
For Cc1noc(/C=C/N(C)C)c1S(=O)(=O)N1CCc2ccccc21 the results were HttQ103 aggreg inactive, KDM4E inh inactive, HPGD inh inactive, HTT cytoprotect inactive[10 µM], CBFb RUNX1 block inactive and ALDH1A1 block 5.6µM.
CCCCCCSc1nnc(-c2cnn(-c3ccccc3)c2-n2cccc2)n1C was read as HttQ103 aggreg inconclusive, KDM4E inh inactive, HPGD inh inconclusive, HTT cytoprotect inactive, CBFb RUNX1 block inactive and ALDH1A1 block 7.1µM.
For Fc1ccc(NC(=S)NCc2cccnc2)cc1 the results were HttQ103 aggreg inactive[9.22 µM], KDM4E inh inactive, HTT cytoprotect inactive, CBFb RUNX1 block inactive and ALDH1A1 block inactive.
COc1ccc(C(=O)CC(=O)c2ccc(C(C)(C)C)cc2)cc1 was read as HttQ103 aggreg inactive, KDM4E inh inactive, HPGD inh inactive, HTT cytoprotect inactive, CBFb RUNX1 block inconclusive and ALDH1A1 block inconclusive.
`Cc1ccc(NC2CCCCC2NS(=O)(=O)c2ccc(Cl)cc2)cc1` (stereo not given) gave HttQ103 aggreg inactive, KDM4E inh inactive, HPGD inh inactive, HTT cytoprotect inactive[10 µM], CBFb RUNX1 block inactive and ALDH1A1 block inactive.
For CC(=O)N1CCC2(CC1)CCN(c1ccccc1)CC2 the results were HPGD inh inactive, HTT cytoprotect inactive and ALDH1A1 block inactive.
For CC(=O)C(Cl)C(=O)Nc1ccccc1 (stereo not given) the results were HttQ103 aggreg inactive, KDM4E inh inactive, HTT cytoprotect inactive, CBFb RUNX1 block inactive and ALDH1A1 block 1.3µM.
`CCCCCCCCCCCCCCC[C@H](O)[C@H](N)CO` gave HttQ103 aggreg inactive, KDM4E inh inactive, HPGD inh inactive, HTT cytoprotect inconclusive, CBFb RUNX1 block inactive and ALDH1A1 block inactive.
For CC(C)(CSc1ccccn1)NS(=O)(=O)c1ccccc1 the results were HttQ103 aggreg inactive, KDM4E inh inactive, HPGD inh inactive, HTT cytoprotect inactive[10 µM], CBFb RUNX1 block inactive and ALDH1A1 block inconclusive.
Cc1cc(=O)[nH]c(N/N=C/c2c(C)nn(-c3ccc(F)cc3)c2Cl)n1 was read as HttQ103 aggreg inactive, KDM4E inh inactive, HTT cytoprotect inactive[10 µM], CBFb RUNX1 block inactive and ALDH1A1 block 6.31µM.
`CN(C)CCCOc1c2ccccc2n(Cc2ccccc2)[n+]1[O-]` gave CBFb RUNX1 block inactive.
C=CCn1c(SCC(=O)NC23CC4CC(CC(C4)C2)C3)nc2cc(C(=O)O)ccc2c1=O was read as HttQ103 aggreg inactive, KDM4E inh inconclusive, HTT cytoprotect inactive, CBFb RUNX1 block inconclusive and ALDH1A1 block 12.6µM.
`CC(=O)N1CC[n+]2c(-c3ccc(Cl)cc3)csc21` gave HttQ103 aggreg inactive, KDM4E inh inactive, HPGD inh 18µM, CBFb RUNX1 block inactive and ALDH1A1 block inconclusive.
